Screens: PubChem, The Scripps Research Institute Molecular Screening Center
PLC-beta3 inh = blocks human PLC-beta3 enzyme activity; inhibition, % at 12.2 µM; Q01970; AID 720704; hit rate 0.18% among 370,000; Purified PLC-beta3, fluorogenic substrate, fluorescence
ADAM10 inh = inhibitors of human ADAM10; recombinant ADAM10, EDANS/DABCYL FRET peptide cleavage, 3 h; inhibition, % at 7 µM; hit rate 0.62% among 370,000; AID 720582;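 active = inhibition above a per-campaign cutoff equal to the mean of compounds falling between control-based bounds plus 3 SD, cut at about 20% in these data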
HGIII-sPLA2 inh = Blocks human group III sPLA2 activity | Q9NZ20 | QFRET BODIPY PC-A2 liposome hydrolysis, fluorescence | inhibition, % at 12.2 µM | hit rate 0.56% among 370,000 | AID 743126;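 active = inhibition above mean plus 3 SD of compounds lying within the high and low control bounds, cut at about 19% in these data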
Target sequence (Q9NZ20 whole entry, looked up): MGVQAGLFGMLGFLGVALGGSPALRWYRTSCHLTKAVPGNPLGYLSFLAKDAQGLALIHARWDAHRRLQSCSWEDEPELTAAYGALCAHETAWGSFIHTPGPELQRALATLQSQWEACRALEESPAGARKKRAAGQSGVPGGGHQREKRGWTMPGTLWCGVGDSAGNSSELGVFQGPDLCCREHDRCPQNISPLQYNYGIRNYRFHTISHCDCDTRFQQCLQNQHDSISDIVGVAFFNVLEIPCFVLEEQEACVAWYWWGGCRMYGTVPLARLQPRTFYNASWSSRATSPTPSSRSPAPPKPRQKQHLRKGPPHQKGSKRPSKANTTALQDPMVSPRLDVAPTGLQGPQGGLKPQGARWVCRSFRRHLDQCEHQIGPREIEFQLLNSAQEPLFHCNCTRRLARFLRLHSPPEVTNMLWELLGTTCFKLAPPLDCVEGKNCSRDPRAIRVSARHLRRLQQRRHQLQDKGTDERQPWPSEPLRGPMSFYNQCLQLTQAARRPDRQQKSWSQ
ADAM17 inh = inhibitors of human ADAM17; recombinant ADAM17, EDANS/DABCYL FRET peptide cleavage; inhibition, % at 6.95 µM; hit rate 0.83% among 370,000;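 active = inhibition above the mean of compounds lying between control limits plus 3 SD, set per campaign, cut at about 8.5% in these data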
PLCg1 inh = PLC-gamma1 (human) inhibition, primary screen; P19174; inhibition, % at 12.2 µM; AID 720700; purified PLC-gamma1, fluorogenic substrate, fluorescence; hit rate 0.84% among 370,000; in the data active = inhibition above about 9.5%
proKLK7 act = activators of human kallikrein-7 zymogen. activation, % at 7 µM. purified proKLK7, EDANS-DABCYL substrate fluorescence; 100% is mature enzyme control, 0% vehicle. hit rate 0.9% among 370,000;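 active = activation above the mean of all tested compounds plus 3 SD, computed per campaign excluding outliers beyond control limits, cut at about 13% in these data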
PLCg1 ctr = counter-screen for PLC-beta3 inhibitors: inhibitors of human PLC-gamma1 | shares compounds with PLCg1 inh | purified PLC-gamma1, fluorogenic substrate, fluorescence | inhibition, % at 12.3 µM | hit rate 3.1% among 3,300; in the data active = inhibition above about 9.5%
PLCbeta3 conf = confirmation of human PLC-beta3 inhibitors | AID 743261 | purified PLC-beta3, fluorogenic substrate fluorescence | hit rate 1% among 3,300 | inhibition, % at 12.3 µM | shares compounds with PLCg1 inh
Large screens that a line does not name were inactive (follow-up assays come after a bar, where shown). Rows were chosen to be rich in hits. Some 3.4% of all compounds tested hit in one or more screens of this group. Rule as the data show it, unless noted: active = inhibition above about 11%; inactive = the rest.

Cc1ccc2oc(=O)cc(CN3CC(C)OC(C)C3)c2c1 (centres undefined)	none
Cc1ccc2nc(CN(C)C(=O)[C@H](CCc3ccccc3)NC(=O)[C@H]3O[C@@H](n4cnc5c(N)ncnc54)[C@H](O)[C@@H]3O)[nH]c2c1	none
COc1ccc(-c2ccc(C)cc2)cc1[C@H]1[C@H]2C=CC[C@@H](C)[C@@H]2C(=O)N1Cc1ccccc1	PLC-beta3 inh 11 | PLCg1 ctr inactive | PLCbeta3 conf inactive
Cc1ccccc1C1NC(=O)c2ccccc2O1 (centres undefined)	none
CCSC1=C(C#N)C(c2ccccc2Cl)C(C(=O)c2cccs2)C(O)(C(F)(F)F)N1 (centres undefined)	none
COc1ccc(NC(=O)COC(=O)c2ccc(O)cc2)c([N+](=O)[O-])c1	none
COc1ccccc1-c1cc(C(F)(F)F)nc(NCc2ccco2)n1	none
COc1cccc(CNC(=O)COC(=O)CCS(=O)(=O)c2ccc(C)cc2)c1	none
CCn1c(SCC(=O)Nc2nc(C)c(C)s2)nnc1-c1cccnc1	PLCg1 inh 9.8 | PLCg1 ctr inactive | PLCbeta3 conf inactive
CN(C)S(=O)(=O)c1ccc(C(=O)Oc2coc(CSc3ncccn3)cc2=O)cc1	none
C/C(=N/NC(=O)c1cccs1)c1cccc(N)c1	PLCg1 inh 10.5 | PLCg1 ctr inactive | PLCbeta3 conf inactive
NC(=O)C1=CN([C@@H]2O[C@H](COP(=O)(O)OP(=O)(O)OC[C@H]3O[C@@H](n4cnc5c(N)ncnc54)[C@H](O)[C@@H]3O)[C@@H](O)[C@H]2O)C=CC1	PLCg1 inh 29 | PLCg1 ctr 32 | PLCbeta3 conf inactive
COC(=O)c1ccc2nc(-c3ccc(C)cc3)c(CC(C)(C)C)n2c1	none
N=c1c(C(=O)NCc2ccccc2)cc2c(=O)n3ccccc3nc2n1Cc1ccco1	none
CCc1ccc(OCC(=O)Nc2ccc3c(c2)OCCO3)cc1	PLCg1 inh 9.5 | PLCg1 ctr inactive | PLCbeta3 conf inactive
CCCCN(C(=O)COc1ccc(C)cc1OC)c1c(N)n(CCC)c(=O)[nH]c1=O	PLCg1 inh 12 | PLCg1 ctr inactive | PLCbeta3 conf inactive
COC(=O)N[C@H](C(=O)N[C@@H](Cc1ccccc1)[C@@H](O)CN(Cc1ccc(-c2ccccn2)cc1)NC(=O)[C@@H](NC(=O)OC)C(C)(C)C)C(C)(C)C	PLC-beta3 inh 11, PLCg1 inh 15 | PLCg1 ctr inactive | PLCbeta3 conf inactive
COC(=O)C12OCC34C(CC5C(C)=C(O)C(=O)CC5(C)C3C(O)C1O)OC(=O)C(OC(=O)C=C(C)C)C24 (centres undefined)	PLCg1 inh 12 | PLCg1 ctr inactive | PLCbeta3 conf inactive
CCc1nc2c(OCc3ccc(Cl)cc3Cl)cccn2c1N(C)C(=O)c1ccccc1F	PLC-beta3 inh 11 | PLCg1 ctr inactive | PLCbeta3 conf inactive
O=C(NCC1CCCO1)C1CCN(S(=O)(=O)c2cc(Cl)ccc2Cl)CC1 (centres undefined)	PLCg1 inh 12 | PLCg1 ctr inactive | PLCbeta3 conf inactive
O=C(Nc1nnc([C@H]2C[C@H](O)[C@@H](CO)O2)s1)NC(c1ccccc1)c1ccccc1	PLCg1 inh 12 | PLCg1 ctr inactive | PLCbeta3 conf inactive
N#Cc1c(N)[nH]c(C(=O)c2ccccc2)c1-c1ccc(Br)cc1	none
CC(=O)Nc1ccc(S(=O)(=O)N2c3ccc(F)cc3CCC2C)cc1 (centres undefined)	PLCg1 inh 10 | PLCg1 ctr inactive | PLCbeta3 conf inactive
CCOC(=O)C1CCN(C(=O)CCn2c(=O)oc3ccccc32)CC1	PLCg1 inh 9.6 | PLCg1 ctr inactive | PLCbeta3 conf inactive
CCCCn1c(SCC(=O)NC2CC2)nnc1-c1ccncc1	none
CCNC(=O)C1(C)CCN1C(=O)CCc1cccc(Cl)c1 (centres undefined)	PLCg1 inh 14 | PLCg1 ctr inactive | PLCbeta3 conf inactive
CCOc1ccccc1NC(=O)C1CCCN1C(=O)c1cccs1 (centres undefined)	PLCg1 inh 10 | PLCg1 ctr inactive | PLCbeta3 conf inactive
Cc1c(C(=O)NN)[nH]c2ccc([N+](=O)[O-])cc12	PLC-beta3 inh 59 | PLCg1 ctr inactive | PLCbeta3 conf inactive
Cn1c(=O)c2c(nc(CN3CCN(CCO)CC3)n2Cc2ccccc2Cl)n(C)c1=O	PLCg1 inh 12 | PLCg1 ctr inactive | PLCbeta3 conf inactive
CC(=O)C1=C(C)N(Cc2ccc(Cl)cc2)C(=S)NC1c1cccc(Br)c1 (centres undefined)	none
CCOC(=O)NC(=O)CSc1nc2ccc(OCC)cc2[nH]1	none
CC1(C)CC(=O)C=C(c2ccc(Oc3ccccc3)cc2)C1	PLCg1 inh 10 | PLCg1 ctr inactive | PLCbeta3 conf inactive
Nc1nc(NC(=O)CCC(=O)O)nn1-c1ccccc1	none
Cc1ccc(NC(=O)/C=C/c2cccc(C(F)(F)F)c2)cc1	none
COc1cccc(NC(=O)CN(C)C(=O)c2cn(-c3ccccc3)nc2-c2cccnc2)c1	none
O=S(=O)(Nc1ccc2cn[nH]c2c1)c1ccc(Cl)s1	none
O=C(COc1ccccc1)NS(=O)(=O)c1ccccc1	PLCg1 inh 10.0 | PLCg1 ctr inactive | PLCbeta3 conf inactive
Cc1cccc(NC(=O)CN(C)S(=O)(=O)c2ccc(Br)cc2)n1	PLCg1 inh 10.2 | PLCg1 ctr inactive | PLCbeta3 conf inactive
CCC(C)NCC(=O)Nc1ccc(S(N)(=O)=O)cc1 (centres undefined)	none
COc1cc(C(=O)NCc2ccc(C)cc2)ccc1OC(F)F	PLCg1 inh 9.7 | PLCg1 ctr inactive | PLCbeta3 conf inactive
Cc1cccc(NC(=O)c2nc[nH]c2C(=O)NCCCCCNC(=O)OC(C)(C)C)c1	none
CCOCCn1c(CN2CCN(CCO)CC2)nc2c1c(=O)n(C)c(=O)n2C	PLCg1 inh 11 | PLCg1 ctr inactive | PLCbeta3 conf inactive
CC[C@]12c3[nH]c4ccc(OC)cc4c3CCN1C(=O)C(CC(=O)NCCCOC)C[C@@H]2C(=O)N1CCN(C(=O)c2ccco2)CC1 (some centres undefined)	none
Cn1c(=O)[nH]c(=O)c2c1nc(Br)n2Cc1cccc(Br)c1	none
COc1cc2c(cc1OC)[C@@H]1Cc3cc4c(cc3[C@H](C2)N1C)OCO4	none
CCOC(=O)c1ccccc1NC(=O)CN(c1ccccc1OC)S(C)(=O)=O	PLC-beta3 inh 11 | PLCg1 ctr inactive | PLCbeta3 conf inactive
O=C(COC(=O)/C=C/c1cccc(F)c1)NNC(=O)c1ccccc1	PLCg1 inh 10.7 | PLCg1 ctr inactive | PLCbeta3 conf inactive
Cc1cc(NC(=O)c2cccs2)ncc1NC(=O)c1cccc(F)c1	none
Nc1[nH]c(C(=O)c2ccccc2)c(-c2ccc(Cl)cc2)c1C(=O)NCCC1=CCCCC1	none (no result: proKLK7 act)
O=C(N/N=C/C=C/c1ccccc1[N+](=O)[O-])c1cc(-c2cccnc2)nc2ccccc12	none
NCCC(=O)NC[C@H]1O[C@@H](n2cnc3c(N)ncnc32)[C@H](O)[C@@H]1O	none
O=C(CSc1nc2ccccc2s1)NCCOc1ccc(Cl)cc1	none
